Tau fluor cs – Counterscreen qHTS for Inhibitors of Tau Fibril Formation, Fluorescence Polarization; Potency, µM (highest dose often 57.7 µM), for inactives: at the top dose activity change, negative = decrease; 280,000 compounds, 0.93% hits; AID 1463, 2008; tau K18 P301L Alexa594 fluorescence, heparin fibrillization; further: nearly all actives have a fitted effect of over 55% in size
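Human K18 P301L tau (15 uM unlabeled plus 0.24 uM Alexa 594-labeled, final) in 100 mM sodium acetate pH 7 was mixed with compound and 20 uM heparin and incubated 6 hr at 37 C.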
Tau fibril ThT – qHTS for Inhibitors of Tau Fibril Formation, Thioflavin T Binding | Microtubule-associated protein tau (Homo sapiens), P10636 | recombinant tau K18 P301L (four-repeat tau fragment), heparin-induced fibrillization, ThT fluorescence | Potency, µM (highest dose often 57.4 µM), without a hit: at the highest dose activity, negative = inhibition, hits mostly inhibitors | 270,000 compounds, 2.1% hits; further: nearly all actives have a fitted effect of over 55% in size
Target sequence (P10636 561-689 P618L limits assumed): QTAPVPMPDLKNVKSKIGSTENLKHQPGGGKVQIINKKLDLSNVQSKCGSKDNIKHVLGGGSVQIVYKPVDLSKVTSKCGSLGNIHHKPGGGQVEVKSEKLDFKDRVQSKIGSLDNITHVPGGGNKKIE
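Heparin-induced (20 uM) aggregation of recombinant human K18 P301L tau, 15 uM unlabeled with 0.24 uM labeled, pH 7 acetate buffer, 6 hr at 37 C with compound. Fibrils quantified by 30 uM ThT fluorescence after 1 hr ambient incubation.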
TRb-SRC2 inh – qHTS for Inhibitors of the Interaction of Thyroid Hormone Receptor and Steroid Receptor Coregulator 2; Thyroid hormone receptor beta (Homo sapiens), P10828; TRbeta-SRC2 peptide binding, fluorescence polarization; receptor liganded with 1 µM T3; Potency, µM (doses to about 106 µM), for inactives: at the highest dose activity change, negative = inhibition, most hits filed as inhibitors; 280,000 compounds, 0.065% hits; AID 1469, 2008;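 further: plate controls were bound peptide for no effect and peptide without receptor for full effect; nearly all actives have a fitted effect of over 50% in size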
Target sequence (P10828 whole entry, looked up): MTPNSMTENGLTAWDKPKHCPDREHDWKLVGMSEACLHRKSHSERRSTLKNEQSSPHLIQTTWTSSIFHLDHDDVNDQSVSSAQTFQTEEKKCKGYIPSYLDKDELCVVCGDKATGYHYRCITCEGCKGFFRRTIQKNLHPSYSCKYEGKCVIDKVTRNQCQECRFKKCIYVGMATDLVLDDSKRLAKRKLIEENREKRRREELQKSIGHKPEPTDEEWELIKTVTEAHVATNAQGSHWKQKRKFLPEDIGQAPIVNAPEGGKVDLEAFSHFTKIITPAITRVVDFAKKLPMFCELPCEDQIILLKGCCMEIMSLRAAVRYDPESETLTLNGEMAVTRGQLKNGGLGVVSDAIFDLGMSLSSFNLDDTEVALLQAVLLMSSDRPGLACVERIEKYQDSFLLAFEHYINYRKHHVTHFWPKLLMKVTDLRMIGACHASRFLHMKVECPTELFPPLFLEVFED
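Assay buffer: 20 mM Tris-HCl, 100 mM NaCl, 10% glycerol, 1 mM EDTA, 0.01% NP-40, 1 mM DTT, 1 uM T3, 5% DMSO; TRb LBD 0.6 uM, Texas Red SRC2 20 nM; FP after 5 hr.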
Tau FP inhib – qHTS for Inhibitors of Tau Fibril Formation, Fluorescence Polarization. Microtubule-associated protein tau (Homo sapiens), P10636. Potency, µM (top dose mostly 57.7 µM), for inactives: top-dose activity, negative = inhibition, actives largely listed as inhibitors. 280,000 compounds, 0.39% hits. K18 P301L tau heparin fibrillization, Alexa594 FP, 6 h; further: nearly all actives have a fitted effect of over 55% in size
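Compound effects on tau fibrillization are measured by Alexa 594 fluorescence polarization (ex 555, em 632 nm). K18 P301L tau is used at 15 uM with 0.24 uM labeled tracer, and 20 uM heparin induces aggregation over 6 hr at 37 C.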
RGS12 GoLoco inh – qHTS Assay for Inhibitors of RGS12 GoLoco Motif Activity (Red Fluorophore) | 230,000 compounds, 0.44% hits | Guanine nucleotide-binding protein G(i) subunit alpha-1 (Homo sapiens), P63096 | Potency, µM (doses to about 61.6 µM), inactives show at the highest dose activity, negative = inhibition, hits mostly inhibitors | Gai1:RGS12 GoLoco peptide FP, rhodamine, 10 min; active means well fitted inhibition curve with a large enough effect, not every such curve was filed as active; inactive means no such curve, though single readings can be large or run the other way; further: nearly all actives have a fitted effect of over 30% in size
TR SRC2 fluor cs – Total Fluorescence Counterscreen for Inhibitors of the Interaction of Thyroid Hormone Receptor and Steroid Receptor Coregulator 2; TRb/SRC2 Texas Red total fluorescence interference; Potency, µM (series often up to 106 µM), for the others: at the highest dose fluorescence change, negative = quenching; 280,000 compounds, 0.29% hits; AID 1479, 2009; active means well fitted curve in either direction with a large enough effect; inconclusive means small, poorly fitted or top-dose-only effect
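Flags fluorescent or light-absorbing compounds by total fluorescence, S + 2P, at 555 nm excitation and 632 nm emission. Mixture: 20 nM Texas Red SRC2 peptide, 0.6 uM human TRb LBD, 1 uM T3, 5% DMSO; compound exposure 5 h at ambient temperature.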
Starred values were filed as active, the others as inactive; ? = inconclusive; nt = no result shown; ! = not active in a repeat; [ ] = another dose, or the depositor's remark. Only some compounds are listed: those with a hit (about 3.1% of all), similar ones and a draw of the others. Unless noted, the call rests on the fitted dose curve; in most records, active means well fitted curve in the direction sought with a large enough effect; inconclusive means small, poorly fitted or top-dose-only effect, or another doubt; inactive means no such curve, though single readings can be large; an effect the other way counts as inactive or inconclusive. Unless noted, on the % scale 0 is the no-effect control and ±100 the full control effect; potency means the concentration at half of the fitted maximal effect.

SMILES | Tau fluor cs | Tau fibril ThT | TRb-SRC2 inh | Tau FP inhib | RGS12 GoLoco inh | TR SRC2 fluor cs
COC(=O)c1cc(NC(=O)c2cc(-c3ccc(C(F)(F)F)cc3)oc2C(F)(F)F)ccc1N1CCOCC1 | 1µM*[quencher] | nt | 2.4% | 8.2% | 4.1% | -0.7%
COCCn1c(=O)c(-c2cccc(C#N)c2)nc2cnc(N3CCOCC3)nc21 | nt | nt | nt | nt | 20µM* | nt
CNc1nc(N/N=C/c2cc3c(cc2[N+](=O)[O-])OCO3)nc(Nc2ccccc2)n1 | -29.7% | 7.08µM* | -0.4% | 6.8% | 2.4% | 2.2%
Cc1cc(/C=C2\SC(=S)NC2=O)cc(C)c1O | -16.4% | ? | 10.2% | 4.0% | 123.8% | -10.7%
O=[N+]([O-])c1ccc(N2CCOCC2)nc1 | 4.0% | -13.5% | 12.1% | 3.4% | -17.1% | -0.5%
O=C(N=Nc1c(O)[nH]c2ccc(Br)cc12)c1ccccc1-n1cccc1 | 14.1µM*[quencher] | ? | -2.8% | ? | 5.9% | -8.5%
Cc1cccc(N/N=C/c2ccc(O)c(O)c2O)c1 | ? | 10µM* | 3.3% | 15.8µM* | -5.6% | 0.0%
Cc1nn(C)c(N)c1[N+](=O)[O-] | -6.0% | -3.9% | 0.7% | 6.4% | -3.9% | -8.0%
c1ccc2c(Cc3c[nH]c4ccccc34)c[nH]c2c1 | 15.8µM*![quencher] | ? | -4.9% | ? | -12.6% | -0.3%
Cc1ccc(S(=O)(=O)N2CCCN(C(=O)OC(C)(C)C)CC2)cc1 | -6.5% | nt | -10.4% | -1.3% | -2.4% | -0.8%
COc1cc(/C=N/NC(=O)c2ccccc2)ccc1O | -1.7% | -16.0% | -0.4% | 1.7% | 4.9% | -2.1%
CCOc1ccc(-c2csc(NNC3=NCCCCC3)n2)cc1 | -23.6% | 15.8µM* | -7.8% | ? | -2.9% | 0.5%
Cc1ccccc1NC(=O)c1cnc2sc(N3CCCC3)nn2c1=O | -1.2% | 0.6% | 2.0% | -4.4% | nt | 1.5%
Cc1ccc(N=C2NC(=O)/C(=C/c3cccn3C)S2)c(C)c1 | -3.4% | ? | -1.6% | 9.7% | 6.5% | -1.2%
Cc1ccc(NC(=O)Cn2cnc3onc(-c4ccc(F)cc4)c3c2=O)c(Cl)c1 | -18.8% | ? | -2.9% | ? | nt | -4.7%
O=C(CSc1nnc(-c2ccccc2)o1)c1nnc(-c2ccccc2)o1 | ? | 15.8µM* | 9.0% | ? | 71.7% | -7.3%
CCOC(=O)c1c(NC(=O)C(C)Sc2cn(CCNC(=O)c3c(F)cccc3F)c3ccccc23)sc2c1CCC2 (stereo not drawn) | -23.1% | -11.2% | 6.3% | -5.4% | nt | 4.6%
CN(C(=O)c1c(Br)cnn1C)C12CC3CC(CC(C3)C1)C2 | -13.9% | -15.6% | 7.0% | -5.8% | 3.5% | 2.2%
COCCNC(=O)c1c(N)sc2c1CCCC2 | -24.2% | 28.2µM* | ? | ? | 83.9% | 3.6%
Fc1ccc(NC(=S)Nc2cccc3cnccc23)cc1 | ? | 7.94µM* | ? | ? | -0.8% | -4.0%
Cc1ccc(NC(=S)N=Nc2c(O)[nH]c3ccccc23)cc1 | ? | ? | -0.9% | ? | 8.4% | -2.0%
CCOc1ccc(-c2n[nH]c(C)c2Oc2ccc(OC)cc2)c(O)c1 | 14.1µM*[quencher] | -18.8% | 5.0% | ? | 1.5% | -2.7%
Cc1ccc2cc3c(N)c4c(C)ccc(C)c4nc3nc2c1 | -27.7% | ? | -1.3% | 6.5% | 17.8µM* | -1.4%
Cc1c(N2C(=O)/C(=C\c3ccccc3O)SC2=S)c(=O)n(-c2ccccc2)n1C | -25.6% | 31.6µM* | -5.7% | ? | 228.2% | -0.7%
COc1cc(/C=N/N=C(/N)c2nonc2N)cc(Br)c1OCc1cccc(C)c1 | ? | ? | -6.2% | 28.2µM* | -8.1% | -2.7%
SMILES | Tau fluor cs | Tau fibril ThT | TRb-SRC2 inh | Tau FP inhib | RGS12 GoLoco inh | TR SRC2 fluor cs
S=c1[nH]c(-c2ccccc2)cn1/N=C/c1ccncc1 | ? | 11.2µM* | -3.5% | -9.0% | -6.2% | -2.2%
CCOC(=O)C1=C(CC)OC(N)=C(C#N)C1c1cccs1 (stereo not drawn) | -21.7% | -18.8% | 0.4% | -11.0% | 42.6% | -1.5%
COc1ccc(Nc2ncnc3c2cnn3-c2ccc(C)cc2C)cc1 | ? | ? | 2.1% | ? | nt | -2.7%
Cc1ccc(C2CC(=O)Nc3cc4c(cc32)OCCO4)cc1 (stereo not drawn) | -15.5% | -6.1% | -16.8%[53 µM] | 3.8% | nt | 0.0501µM*[quencher]
CN(C)c1ccc(C(CNS(=O)(=O)c2ccc3ccccc3c2)c2c[nH]c3ccccc23)cc1 (stereo not drawn) | 8.91µM*[quencher] | -7.3% | -3.3% | 7.1% | 2.1% | 0.2%
COc1ccc(CNC(=O)CSc2nnc(-c3cccnc3)n2N)cc1 | -3.3% | -5.7% | -4.9% | 7.9% | 39.6% | -3.7%
COC(=O)c1c(OC)cc2c(c1C)Oc1c(Cl)c(O)c(Cl)c(C)c1C(=O)O2 | -16.3% | ? | -3.1% | 1.3% | -1.1% | 0.1%
CCC1CCCCN1CCCNC(=O)c1c(O)nc2c(C)cccn2c1=O (stereo not drawn) | -5.8% | 0.8% | 0.1% | -5.7% | nt | -29.7%
Cc1ccc2c(c1)N(C(=O)N1CCC(C(=O)NCCc3ccc(Cl)cc3)CC1)CC(C)O2 (stereo not drawn) | 7.94µM*[quencher] | -3.6% | -6.3% | 7.2% | nt | -0.4%
O=C(CSc1nnc(-c2ccccc2)o1)c1ccc2c(c1)OCCO2 | -15.6% | -12.1% | 9.1% | -11.6% | -3.7% | 0.7%
O=C(Nc1nnc(C2CC2)s1)c1cc(S(=O)(=O)N2CCCCC2)ccc1N1CCOCC1 | 7.6% | 6.2% | 3.2% | -1.4% | 9.0% | 0.2%
Oc1ccc2ccccc2c1N=Nc1ccccc1F | ? | 15.8µM* | -1.6% | -0.4% | 45.6% | 0.4%
CN(c1ccc(OCC(=O)OCC(=O)Nc2ccccc2)cc1)S(=O)(=O)c1cccs1 | -11.1% | 1.0% | -27.0%[53 µM] | ? | -44.0% | 5.01µM*[quencher]
O=C(CSc1ncnc2scc(-c3ccccc3)c12)N1CCN(Cc2ccc3c(c2)OCO3)CC1 | -20.9% | ? | 4.4% | -13.8% | nt | 44.7µM*[fluorescent]
N#C/C(=C(/O)Cc1ccccc1)P(=O)(c1ccccc1)c1ccccc1 | -8.3% | -4.5% | -6.9% | 2.4% | 9.1% | -7.5%
C/C(=N\Nc1cccc([N+](=O)[O-])c1)c1cc(F)ccc1O | -4.0% | 1.6% | -2.1% | 1.4% | -35.8% | -0.7%

Compound activity from PubChem.
